From PubChem BioAssay (NCATS)
Inconclusive results are not listed. The source made the active and inactive calls. Calls come from the whole dose curve; as a rule, active = well fitted inhibition curve with a large enough effect; inconclusive = small, poorly fitted or top-dose-only effect; inactive = flat fitted curve, though single readings scatter.

Tests used:
CRL-7250 [1] = experiment: Cytotoxic Profiling of Annotated Libraries Using Quantitative High-Throughput Screening (AID 1296008); conditions: Five cell lines viability, CellTiter-Glo ATP luminescence, 48-72 h; max response: active compounds read low; note: potency is the fitted concentration of half-maximal effect; for max response: % is set by controls: 0 for no effect and ±100 for the full control effect
Outline: (§1)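 Compounds were pin-transferred onto cells and incubated 48 or 72 hr at 37 degree Celsius, 95% humidity. CellTiter-Glo was added, plates sat 10 min at room temperature, then ATP-coupled luminescence was imaged as the viability read-out.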

HEK293 = experiment: as above; conditions: Five cell lines viability, CellTiter-Glo ATP luminescence, 48-72 h; max response: active compounds read low
Outline: as §1

HaCat = experiment: as above; conditions: Five cell lines viability, CellTiter-Glo ATP luminescence, 48-72 h; max response: active compounds read low
Outline: as §1

KB-3-1 = experiment: as above; conditions: Five cell lines viability, CellTiter-Glo ATP luminescence, 48-72 h; max response: active compounds read low
Outline: as §1

NIH3T3 = experiment: as above; conditions: Five cell lines viability, CellTiter-Glo ATP luminescence, 48-72 h; max response: active compounds read low
Outline: as §1

CRL-7250 [2] = experiment: qHTS assay to identify novel small-molecules to repurpose for Merkel cell carcinoma treatment (AID 1296009); conditions: MCC and control cell lines, CellTiter-Glo viability, 72 h; at 44.8 µM (top of the series) unless noted
Outline: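 Luminescence from CellTiter-Glo, read 10 min after addition at room temperature, reported viability following a 72 hr, 37 degree celsius treatment with NPC or MIPE compounds in titration; values normalized to plate controls.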

TAB109 = experiment: qHTS profiling for inhibitors of Plasmodium falciparum proliferation (AID 504749); note: potency is the fitted concentration of half-maximal effect; conditions: P. falciparum in erythrocytes, SYBR Green DNA, 72 h; series mostly up to 28.7 µM
Outline: (§2)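 Fluorescence of SYBR Green-bound parasite DNA, read at 485/535 nm, served as the growth measure. Infected erythrocytes were cultured with compound 72 h; artemisinin (0.29 uM) and DMSO wells defined the normalization range.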

TAB113 = experiment: as above; conditions: P. falciparum in erythrocytes, SYBR Green DNA, 72 h; series mostly up to 28.7 µM
Outline: as §2

TAB165 = experiment: as above; conditions: P. falciparum in erythrocytes, SYBR Green DNA, 72 h; series mostly up to 28.7 µM
Outline: as §2

W2 = experiment: as above; conditions: P. falciparum in erythrocytes, SYBR Green DNA, 72 h; series mostly up to 28.7 µM
Outline: as §2
Note: nearly all actives have a fitted effect of over 60% in size.

CC[C@H]1CN2CC[C@H]1C[C@@H]2[C@@H](O)c1ccnc2ccc(OC)cc12
inactive: outcome (CRL-7250 [1]) | outcome (HEK293) | outcome (HaCat) | max response (KB-3-1) 5.11% | outcome (NIH3T3) | outcome (CRL-7250 [2])

CC1=C2C(=O)C3[C@@H](CC=C4C[C@@H](O)CC[C@@]43C)[C@@H]2CC[C@]12O[C@@H]1C[C@H](C)CN[C@H]1[C@H]2C (stereo partly specified)
inactive: outcome (CRL-7250 [1]) | max response (HEK293) -3.9% | outcome (HaCat) | outcome (KB-3-1) | outcome (NIH3T3) | outcome (CRL-7250 [2]) inactive [at 17.4 µM]

C/C=C(\C)C(=O)OC1CC2C(C)(C)OC(=O)CC(OC(C)=O)C2(C)C2CC(OC(=O)C(C)C)C3(C)C(c4ccoc4)CC4OC43C12C (stereo unspecified)
inactive: outcome (CRL-7250 [1]) | max response (HEK293) -0.997% | outcome (HaCat) | max response (KB-3-1) 7.39% | max response (NIH3T3) 0.059% | outcome (CRL-7250 [2]) inactive [at 17.4 µM]

CC1C/C=C/C(O)C(O)CC/C=C/c2cc(O)cc(O)c2C(=O)O1 (stereo unspecified)
inactive: outcome (CRL-7250 [1]) | outcome (HEK293) | max response (HaCat) -2.35% | max response (KB-3-1) 0.529% | max response (NIH3T3) 3.47% | outcome (CRL-7250 [2])

CC(C)(C)c1cc(C(C)(C)C)c2c(c1)C(O)(C(F)(F)F)C(=O)O2 (stereo unspecified)
inactive: outcome (CRL-7250 [1]) | max response (HEK293) 1.2% | outcome (HaCat) | outcome (KB-3-1) | outcome (NIH3T3) | outcome (CRL-7250 [2])

CN[C@H]1[C@H](O)[C@H](O[C@@H]2[C@@H](O)[C@H](O[C@H]3O[C@H]([C@H](C)O)[C@@H](O)[C@H](O)[C@H]3N)[C@@H](N)C[C@H]2N)OC[C@@]1(C)O
inactive: outcome (CRL-7250 [1]) | max response (HEK293) -1.94% | outcome (HaCat) | max response (KB-3-1) 3.55% | max response (NIH3T3) 4.53% | outcome (CRL-7250 [2])

CN1C(=O)c2ccccc2NC(=O)[C@]12O[C@@H]2c1ccccc1
inactive: max response (CRL-7250 [1]) -12.4% | outcome (HEK293) | max response (HaCat) -12.1% | max response (KB-3-1) 8.97% | max response (NIH3T3) -7.39%

COC1CC(O[C@H]2CC[C@@]3(C)C(=CCC4C3C(O)[C@@H](O)[C@]3(C)[C@@H](C(C)=O)CC[C@]43O)C2)OC(C)C1OC1CC(OC)C(OC2OC(C)C(O)C(O)C2O)C(C)O1 (stereo partly specified)
inactive: max response (CRL-7250 [1]) -8.18% | outcome (HEK293) | outcome (HaCat) | outcome (NIH3T3)

C[CH2][Hg][S]c1ccccc1C(=O)O
active: Potency (TAB109) 2510 nM | Potency (TAB113) 3160 nM | Potency (TAB165) 2240 nM | Potency (W2) 2130 nM | Potency (CRL-7250 [1]) 16800 nM | Potency (KB-3-1) 7310 nM
